Source: PubChem BioAssay (NCATS)
Records with an inconclusive call do not appear. A number with no mark means an inactive call. Activity calls are given as the source filed them. Calls come from the whole dose curve; as a rule, active = well fitted cell-killing curve with a large enough effect; inconclusive = small, poorly fitted or top-dose-only effect; inactive = flat fitted curve, though single readings scatter.

test: Quantitative highthroughput screen to assess conditional lethalithy of P12 Ichikawa cells grown in Human Plasma-Like Medium with dialyzed fetal bovine serum (HPLM+ds) (AID 1963879); conditions: ATP luminescence, 48 h; Potency: viability; series mostly up to 45.8 µM; viability: at the top concentration; note: nearly all actives have a fitted effect of over 35% in size
Source text: Assay Provider: Jason Cantor Ph.D.
Department of Biochemistry
University of Wisconsin-Madison, Madison, WI, USA
Chemical screening studies have identified drug sensitivities across hundreds of cancer cell lines but most putative therapeutics fail to translate. Discovery and development of drug candidates in models that more accurately reflect nutrient levels in human blood is a major challenge. Here we performed high-throughput screens in conventional versus Human Plasma-Like Medium (HPLM) to identify compounds that were "missed" when screening using the artificial culture condition. Sets of conditional anticancer compounds spanned phases of clinical development and included non-oncology drugs were assessed. […] We also traced conditional phenotypes for several chemotherapeutics to availability of HPLM-specific metabolites and confirmed others for compounds whose reported targets are encoded by nonessential genes. Our findings establish generalizable strategies for exploiting conditional lethality in HPLM to reveal therapeutic candidates and mechanisms of action in cancer cells.
Described herein are the results of each viability screens against three cell lines: NOMO1 (an acute myeloid leukemia cell line); P12-Ichikawa (a T-cell acute lymphoblastic leukemia); and SEM (a B-cell ALL). Each assay was screened using 3 different cell culture media: homemade human plasma-Like medium with 10% dialyzed fetal bovine serum (HPLM+ds); RPMI1640 with 10% untreated FBS and 5mM glucose (RPMI+s); and RPMI1640 with 10% dialyzed fetal bovine serum and 5 mM glucose (RPMI+ds).
PROTOCOL TABLE (as described by Inglese J, Shamu CE and Guy RK. 2007)
SEQUENCE No. (e.g., 1, 2, 3, etc.); […] (e.g., Cells, Incubation, Reagent, etc.); VALUE and DESCRIPTION.
1; Cells; 5 uL; white, solid bottom 1536-well Greiner assay plate.
2; Compounds; 23 nL; Kalypsis pin tool (Wako USA) equipped with a 1536-well pin head to transfer to the assay plates.
3; Incubation; 48 hours; 37C incubation.
4; Reagent; 3 uL; CellTiter Glo (Promega).
5; Incubation; 5 min, room temperature
6; Detection; Luminescence, Viewlux PerkinElmer.
NOTES (numbers refer to Sequence numbers above)
1. Briefly, 5 ul of cell reagent was dispensed using a Multidrop Combi Dispenser. The NOMO1 and SEM cells were plated at 500 cells/well and the P12-Ichikawa line at 1000 cells/well.
2. After seeding the cells, 23 nL of MIPE 4.1 library compounds (in DMSO) were added to each plate using a Kalypsys 1536 Pintool dispenser. Bortezomib at final concentration of […] and DMSO were added to each plate as positive and negative controls respectively. For each screen, MIPE 4.1 compounds were added over an eleven-point concentration range […] in 3-fold dilutions.
3. Each plate was covered with a stainless steel gasketed lid to prevent evaporation and incubated for 48 hour at 37C, 95% relative humidity, and 5% CO2.
4-5. Three microliter CellTilter-GloTM luminescent substrate mix (Promega) reagent was added to the assay plate and incubated at room temperature for 5 min.
6. The luminescence signal was measured using a ViewLux (PerkinElmer) multiplate reader with a 2 second exposure time per plate. Data for each compound were normalized as percent viability such that measurements for DMSO and the empty well controls in each plate were defined as 100% and 0%, respectively.
Potency is the fitted concentration of half-maximal effect.

In the case of `CCCCc1ccc2nc(NC(=O)OC)[nH]c2c1`, the Potency is reported as 0.0935 µM (active).
In the case of `CC1(O)CC(c2nc(-c3ccc4ccc(-c5ccccc5)nc4c3)c3c(N)nccn23)C1` (stereo not given), the Potency is reported as 7.43 µM (active).
With `COc1cc2nc(N3CCCN(C)CC3)nc(NC3CCN(Cc4ccccc4)CC3)c2cc1OC` the Potency was 11.8 µM (active).
In the case of `CN1CCN(c2ncc(-c3cc(Cl)cc(Cl)c3Cl)c(N)n2)CC1`, the Potency is reported as 2.64 µM (active).
With `C=C1C(=CC=C2CCC[C@]3(C)[C@@H]([C@H](C)C=C[C@H](C)C(C)C)CC[C@@H]23)C[C@@H](O)C[C@@H]1O` the Potency was 8.33 µM (active).
With `CC(=O)OCC(=O)[C@@]12N=C(C)O[C@H]1C[C@H]1[C@@H]3CCC4=CC(=O)C=C[C@]4(C)[C@@H]3[C@@H](O)C[C@@]12C` the Potency was 4.18 µM (active).
With `O=c1[nH]cc(F)c(=O)[nH]1` the Potency was 8.33 µM (active).
In the case of `CC(C=CC(=O)NO)=C[C@@H](C)C(=O)c1ccc(N(C)C)cc1`, the Potency is reported as 1.48 µM (active).
In the case of `C[C@@H]1O[C@@H](O[C@H]2CC[C@@]3(C)[C@H](CC[C@@H]4[C@H]3C[C@@H](O)[C@]3(C)[C@@H](C5=CC(=O)OC5)CC[C@]43O)C2)C[C@H](O)[C@@H]1O[C@H]1C[C@H](O)[C@H](O[C@H]2C[C@H](O)[C@@H](O)[C@@H](C)O2)[C@H](C)O1` (stereo in doubt), the Potency is reported as 0.0855 µM (active).
In the case of `Cc1ccccc1-n1c(Cn2nc(-c3cccc(O)c3)c3c(N)ncnc32)nc2cccc(C)c2c1=O`, the Potency is reported as 2.96 µM (active).

Compared with `O=C(O)CCNc1cc(N2CCc3ccccc3CC2)nc(-c2ccccn2)n1`, `O=C(O)[C@@H](c1ccc(OCc2ccc3ccccc3n2)cc1)C1CCCC1` is higher in “viability” value: 83.9% for the first, 99.8% for the second.

First: CCN(c1ccccc1)c1cc(NC)[n+](C)c(C)n1
Second: CC=CC(=O)N(CC)c1ccccc1C
The “viability” value of the first is higher: 101% for the first, 97.5% for the second.

First: CCCCCCCCOc1ccccc1C(=O)Nc1ccc(C(=O)OCC[N+](C)(CC)CC)cc1
Second: CCOc1ccccc1OCCNC(C)Cc1ccc(OC)c(S(N)(=O)=O)c1 (stereo not given)
The “viability” value of the first is lower: 85.3% for the first, 97.5% for the second.

Compared with `Cc1ccc2c(c1)C(=O)[C@]1(O)CCN(c3ccccc3)C1=N2`, `CN1CCC[C@H]1CCO[C@](C)(c1ccccc1)c1ccc(Cl)cc1` is lower in “viability” value: 103% for the first, 88.8% for the second.

First: CCn1cc(C(=O)O)c(=O)c2cc(F)c(N3CCNC(C)C3)c(F)c21 (stereo not given)
Second: CCCCOCCOc1nc(-c2ccc(C(=O)O)c(F)c2)sc1C
The “viability” value of the first is lower: 97.2% for the first, 104% for the second.

Going from `CCOC(=O)O[C@]1(C(=O)OCCl)CC[C@@H]2[C@H]3CCC4=CC(=O)C=C[C@]4(C)[C@@H]3[C@@H](O)C[C@@]21C` to `CC1(C)[C@H]2CC[C@]3(C)[C@@H](C(=O)C=C4[C@@H]5C[C@@](C)(C(=O)O)CC[C@]5(C)CC[C@]43C)[C@@]2(C)CC[C@@H]1O`, the “viability” value rises from 95.5% to 97%.

First: CN(C)CCCC1(c2ccc(F)cc2)OCc2cc(C#N)ccc21 (stereo not given)
Second: O=C1C(CCC(O)c2ccc(F)cc2)C(c2ccc(O)cc2)N1c1ccc(F)cc1 (stereo not given)
The “viability” value of the first is lower: 87.8% for the first, 89.2% for the second.

First: CC1=C(C(=O)O)N2C(=O)[C@@H](NC(=O)[C@H](N)C3=CCC=CC3)[C@H]2SC1
Second: COc1ccc2c(c1)c(CC(=O)O)c(C)n2C(=O)c1ccc(Cl)cc1
The “viability” value of the first is lower: 95% for the first, 102% for the second.

Going from `COc1ccc(CC2=NN3C([C@@H](CCc4ccccc4)[C@@H](C)O)=NC(C)C3C(=O)N2)cc1OC` (stereo not given in full) to `COc1ccc(CCC(=O)Nc2nc3ccc(Cl)cc3s2)cc1OC`, the “viability” value rises from 101% to 105%.

First: CCS(=O)(=O)N1CC(CC#N)(n2cc(-c3ncnc4[nH]ccc34)cn2)C1
Second: CC[C@H](CO)Nc1nc(NCc2ccccc2)c2ncn(C(C)C)c2n1
The “viability” value of the first is lower: 92.8% for the first, 96.1% for the second.

Going from `Nc1nc2c(ncn2COCCO)c(=O)[nH]1` to `Cc1cn([C@@H]2O[C@H](CO)[C@@H](O)[C@H]2F)c(=O)[nH]c1=O`, the “viability” value rises from 87.6% to 98.1%.

Compared with `NNc1nncc2ccccc12`, `Nc1nc(N)nc(-c2cc(Cl)ccc2Cl)n1` is lower in “viability” value: 102% for the first, 94.2% for the second.

Compared with `CC(C)c1nc(CN(C)C(=O)N[C@H](C(=O)N[C@@H](Cc2ccccc2)C[C@H](O)[C@H](Cc2ccccc2)NC(=O)OCc2cncs2)C(C)C)cs1`, `CCNC(=O)[C@H]1O[C@@H](n2cnc3c(N)nc(NCCc4ccc(CCC(=O)O)cc4)nc32)[C@H](O)[C@H]1O` is lower in “viability” value: 104% for the first, 99.7% for the second.

Going from `O=C(CCc1ccc(O)cc1)c1c(O)cc(O)cc1O[C@@H]1O[C@H](CO)[C@H](O)[C@H](O)[C@H]1O` to `CCOc1ccc(Cc2cc([C@@H]3O[C@H](CO)[C@@H](O)[C@H](O)[C@@H]3O)ccc2Cl)cc1`, the “viability” value rises from 96.5% to 97.2%.

In the case of `C[C@@H](Cc1cc2c(c(C(N)=O)c1)N(CCCO)CC2)NCCOc1ccccc1OCC(F)(F)F`, the “viability” value is reported as 98.1%.

For `O=C(O)[C@H](Cc1c[nH]c2ccccc12)N1C(=O)c2ccccc2C1=O`, the “viability” value was 97.3% [at 92.2 µM].
